The source made the active and inactive calls.

The nature of assay [1]: small molecules captured by biotinylated probe aFSTL3 – biochemical, small-molecule microarray, fluorescence 635/667, stem cell growth factor project, primary screen (AID 1064).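 Note: measures binding of the biotinylated anti-FSTL3 antibody to printed compounds.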 The note with it: higher = more signal.
Assay [2] in a line: binders from COS7 lysate, DM2A8 probe, primary screen, torsin A project, cell lysate, small-molecule microarray, fluorescence 635/667 (AID 1065). The note with it: higher = more signal, COS7 lysate expressing mutant human TOR1A.
Assay [3] is described as follows: small molecules captured by biotinylated probe aFGF2 – biochemical, small-molecule microarray, fluorescence 635/667, stem cell growth factor project, primary screen (AID 1067).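 Note: measures binding of biotinylated aFGF2 protein to printed compounds on slides; z-score merges feature fluorescence and signal-to-noise across triplicate slides.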 The note with it: higher = more signal.
Assay [4] is described as follows: small molecules captured by biotinylated probe aFGF10 – biochemical, small-molecule microarray, fluorescence 635/667, stem cell growth factor project, primary screen (AID 1071).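 Note: score merges 667 nm spot intensity and signal to noise from triplicate slides.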 The note with it: higher = more signal.
Assay [5] addresses Neurogenic locus notch homolog protein 2 (Homo sapiens) (UniProt Q04721). Nature of the assay: small molecules binding Notch2 protein – biochemical, small-molecule microarray, 635 nm fluorescence, stem cell growth factors, primary screen (AID 1073). Particulars: higher = more signal.
The target in assay [6] is Pro-neuregulin-1, membrane-bound isoform (Homo sapiens) (UniProt Q02297). In words: small molecules binding neuregulin-1 protein – biochemical, small-molecule microarray, fluorescence 635/667, psychiatric disease protein project, primary screen (AID 1075).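 Note: score combines 667 nm spot fluorescence with signal to noise.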 The note with it: NRG1 binding, 635 nm fluorescence, higher = more signal.
Assay [7] has as its system Neuregulin-1 EGF-like domain. Nature of the assay: small molecules binding NRG1 EGF domain – biochemical, small-molecule microarray, 635 nm fluorescence, primary screen (AID 1081).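 Note: binding of the protein to compounds printed on small-molecule microarray slides.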 The note with it: higher = more signal.
Assay [8] is described as follows: FRG1 expression reporter modulators in myotubes – cell-based, C2C12 myotubes, firefly/Renilla luciferase, luminescence, FRG1 inhibition for FSHD, primary screen (AID 1084). The note with it: FRG1 promoter luciferase, higher = more signal, called active from +8 up or from −8 down.
A short description of assay [9]: small molecules captured by biotinylated probe aFST – biochemical, small-molecule microarray, fluorescence 635/667, stem cell growth factor project, primary screen (AID 1086).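 Note: score merges 667 nm fluorescence with signal-to-noise of each printed compound spot.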 The note with it: higher = more signal.
Assay [10] can be described thus: binders of probe aHhip on microarray, primary screen, stem cell growth factor project, biochemical, small-molecule microarray, fluorescence 635/667 (AID 1087).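 Note: score merges spot fluorescence at 667nm with spot signal to noise ratio.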 Particulars: higher = more signal.

Sequence of Neurogenic locus notch homolog protein 2 (Homo sapiens) (Q04721 whole entry, looked up, canonical isoform): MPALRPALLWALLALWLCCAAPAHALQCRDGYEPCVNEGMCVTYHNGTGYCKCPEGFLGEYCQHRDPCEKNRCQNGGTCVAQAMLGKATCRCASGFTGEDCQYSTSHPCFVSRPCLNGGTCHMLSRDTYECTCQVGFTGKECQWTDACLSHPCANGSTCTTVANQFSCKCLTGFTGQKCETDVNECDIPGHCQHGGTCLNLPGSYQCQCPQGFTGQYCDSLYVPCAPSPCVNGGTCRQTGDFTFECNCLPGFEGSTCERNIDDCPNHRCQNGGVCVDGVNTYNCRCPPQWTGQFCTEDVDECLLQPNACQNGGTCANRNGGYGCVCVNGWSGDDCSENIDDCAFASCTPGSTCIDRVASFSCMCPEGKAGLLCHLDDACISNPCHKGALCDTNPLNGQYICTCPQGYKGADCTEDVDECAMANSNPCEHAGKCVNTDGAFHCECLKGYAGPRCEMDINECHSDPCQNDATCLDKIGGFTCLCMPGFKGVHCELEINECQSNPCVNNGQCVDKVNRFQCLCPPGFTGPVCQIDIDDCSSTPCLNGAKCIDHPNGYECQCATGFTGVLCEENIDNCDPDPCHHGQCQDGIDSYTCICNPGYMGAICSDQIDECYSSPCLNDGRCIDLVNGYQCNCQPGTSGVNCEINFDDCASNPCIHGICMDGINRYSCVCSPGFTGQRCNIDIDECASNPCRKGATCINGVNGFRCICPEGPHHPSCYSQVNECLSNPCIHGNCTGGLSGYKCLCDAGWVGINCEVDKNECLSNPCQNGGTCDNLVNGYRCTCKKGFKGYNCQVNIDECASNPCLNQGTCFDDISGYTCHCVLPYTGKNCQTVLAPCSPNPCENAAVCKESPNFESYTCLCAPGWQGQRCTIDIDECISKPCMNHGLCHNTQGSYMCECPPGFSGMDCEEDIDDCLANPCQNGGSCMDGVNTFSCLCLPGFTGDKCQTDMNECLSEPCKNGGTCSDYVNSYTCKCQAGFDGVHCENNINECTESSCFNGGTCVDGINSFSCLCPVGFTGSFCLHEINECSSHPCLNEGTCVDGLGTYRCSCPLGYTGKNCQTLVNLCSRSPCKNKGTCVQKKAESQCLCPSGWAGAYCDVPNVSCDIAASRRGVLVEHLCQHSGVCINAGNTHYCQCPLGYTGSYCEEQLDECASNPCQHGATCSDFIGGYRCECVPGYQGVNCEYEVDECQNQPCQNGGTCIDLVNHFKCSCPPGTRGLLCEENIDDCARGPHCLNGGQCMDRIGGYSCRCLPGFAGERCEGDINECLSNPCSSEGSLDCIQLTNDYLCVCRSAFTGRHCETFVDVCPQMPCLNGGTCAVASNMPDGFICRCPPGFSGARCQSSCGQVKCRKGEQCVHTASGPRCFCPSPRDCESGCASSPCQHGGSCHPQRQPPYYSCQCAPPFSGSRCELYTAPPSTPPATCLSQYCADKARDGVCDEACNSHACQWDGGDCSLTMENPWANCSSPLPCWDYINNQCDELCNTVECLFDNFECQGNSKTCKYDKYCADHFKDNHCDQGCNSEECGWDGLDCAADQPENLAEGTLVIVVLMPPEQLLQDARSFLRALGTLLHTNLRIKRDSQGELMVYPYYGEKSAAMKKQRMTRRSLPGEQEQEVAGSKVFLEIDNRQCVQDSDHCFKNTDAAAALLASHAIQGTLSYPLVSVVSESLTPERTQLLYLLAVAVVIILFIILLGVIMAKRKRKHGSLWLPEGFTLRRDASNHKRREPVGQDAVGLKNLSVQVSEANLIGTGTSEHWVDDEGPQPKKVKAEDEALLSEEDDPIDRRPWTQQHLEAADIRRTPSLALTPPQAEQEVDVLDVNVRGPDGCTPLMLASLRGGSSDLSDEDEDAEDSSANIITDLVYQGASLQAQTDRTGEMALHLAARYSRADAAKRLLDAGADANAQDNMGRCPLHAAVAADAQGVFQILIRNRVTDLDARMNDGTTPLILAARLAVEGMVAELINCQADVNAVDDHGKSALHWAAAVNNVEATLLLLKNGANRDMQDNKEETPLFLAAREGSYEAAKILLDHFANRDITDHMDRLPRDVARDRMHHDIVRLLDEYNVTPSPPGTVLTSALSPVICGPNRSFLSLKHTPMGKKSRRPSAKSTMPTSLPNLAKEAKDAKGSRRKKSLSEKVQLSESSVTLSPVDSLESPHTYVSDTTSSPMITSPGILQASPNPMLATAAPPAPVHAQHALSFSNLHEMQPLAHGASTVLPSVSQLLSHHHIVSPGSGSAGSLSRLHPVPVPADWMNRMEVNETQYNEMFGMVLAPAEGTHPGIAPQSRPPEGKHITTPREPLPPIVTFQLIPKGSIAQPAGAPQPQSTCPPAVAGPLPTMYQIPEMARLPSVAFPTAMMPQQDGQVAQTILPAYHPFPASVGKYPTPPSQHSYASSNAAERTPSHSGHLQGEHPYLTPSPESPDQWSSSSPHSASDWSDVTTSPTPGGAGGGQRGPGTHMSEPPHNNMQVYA
Sequence of Pro-neuregulin-1, membrane-bound isoform (Homo sapiens) (Q02297 whole entry, looked up, the tested form may be a part, canonical isoform): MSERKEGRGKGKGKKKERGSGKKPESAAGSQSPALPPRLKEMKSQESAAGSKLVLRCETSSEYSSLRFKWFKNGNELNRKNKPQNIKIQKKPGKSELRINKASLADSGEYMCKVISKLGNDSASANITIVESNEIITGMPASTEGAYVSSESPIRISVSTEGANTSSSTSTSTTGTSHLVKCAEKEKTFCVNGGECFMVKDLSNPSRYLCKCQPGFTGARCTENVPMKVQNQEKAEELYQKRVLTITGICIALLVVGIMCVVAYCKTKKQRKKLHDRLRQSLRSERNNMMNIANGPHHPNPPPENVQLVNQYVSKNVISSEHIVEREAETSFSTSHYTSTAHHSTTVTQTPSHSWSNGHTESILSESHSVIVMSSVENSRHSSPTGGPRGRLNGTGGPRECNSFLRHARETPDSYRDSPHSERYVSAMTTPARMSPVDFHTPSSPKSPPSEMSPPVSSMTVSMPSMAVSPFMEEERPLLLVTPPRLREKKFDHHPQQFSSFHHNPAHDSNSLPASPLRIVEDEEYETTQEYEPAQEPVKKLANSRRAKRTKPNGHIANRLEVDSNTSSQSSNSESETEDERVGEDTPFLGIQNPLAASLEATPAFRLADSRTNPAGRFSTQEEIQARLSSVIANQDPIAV

For the compound `C=C(/C(=C/C[C@@H](OC(=O)c1ccncc1)c1ccc(OCCO)cc1)c1cnc2ccccc2c1)C(C)C`, the composite z-score in assay [1] was -0.342; in [2], -0.0128; in assay [3], -0.186; in assay [4] it was 0.128; in [5], 0.772; in [6] it was 0.562. Also, the results for the composite z-score in [7], in assay [9] and in [10] were 0.694, 0.201 and 0.0206, respectively. Also, the z-score in assay [8] is -2.27 (inactive).
With `C/C=C\[C@@H](NCc1ccccc1Br)[C@@H](O)Cc1ccccc1`, the composite z-score in [1] was 1.08; in assay [2], -0.441; in assay [3], -0.151; in assay [4], -0.75; in [5], -1.46; in assay [6] it was -0.0182. Further, the composite z-score was -0.537 in assay [7], -0.336 in assay [9] and -0.236 in [10]. Further, the z-score in assay [8] is -0.445 (inactive).
As for `CCCC=C(CCC)[C@@H](NC(=O)c1ccc(-c2ccccc2)cc1)c1ccc(C(=O)OC)cc1`, the composite z-score in [1] was 0.0763; in assay [2] it was -0.719; in assay [3], 0.0827; in assay [4], 0.0375; in assay [5] it was 1.51; in assay [6] it was 0.746. Besides, the results for the composite z-score in assay [7], in [9] and in assay [10] were 0.824, 0.801 and 1.81, respectively. The z-score in [8] is 0.348 (inactive).
Consider `CO[C@@H]1COC(=O)CCC[C@@H](C)[C@H](OC)COC(=O)CCC[C@H]1C`, for which the composite z-score in assay [1] is -0.298; in assay [2] it was 0.743; in assay [3], -0.0982; in assay [4], 0.219; in assay [5], 0.633; in assay [6] it was -0.63. The composite z-score in assay [7] turned out to be 0.176; in [9], 0.561; in assay [10], 0.369. Further, the z-score in assay [8] was 0.462 (inactive).
Take `C[N+](C)(C)CCCCCCNC(=O)[C@@H]1C[C@@H]2C(=O)N3CCC[C@H]3C(=O)N2[C@@H]1c1cccc(OCCO)c1`: the composite z-score is -0.0041 in assay [1]; 0.669 in [2]; -0.169 in assay [3]; -0.239 in [4]; -0.337 in assay [5]; 0.747 in [6]. Also, the results for the composite z-score in [7], in [9] and in assay [10] were 1.35, -0.128 and -0.48, respectively. In addition, the z-score in assay [8] is 5.01 (inactive).
Consider `CC(C)C[C@@H]1NC(=O)[C@H]2C[C@@H](C(=O)O)[C@@H](c3ccc(O)cc3)N2C1=O`, for which the composite z-score in [1] was 1.29; in [2] it was 1.31; in [3], -0.087; in assay [4] it was -0.211; in assay [5], -0.506; in assay [6], 1.47. Moreover, the figures for the composite z-score in assay [7], in assay [9] and in [10] were 1.29, 0.123 and 0.613, respectively. For the same compound, in assay [8], the z-score was 6.75 (inactive).
In the case of `C[C@@H]1C=CCC(=O)OC[C@H](C)C(=O)N[C@@H](C)C(=O)OC1`, the composite z-score in assay [1] is -0.329; in assay [2] it was 0.907; in [3] it was -0.162; in [4], 0.0108; in [5], 0.0057; in [6], -0.313. The composite z-score in assay [7] was -0.0497; in assay [9], 0.258; in assay [10] it was -0.069. For the same compound, the z-score in [8] was -0.98 (inactive).
With `CC(C)[Si]1(C(C)C)O[C@@H](c2ccccc2)c2cc(C3CC3)nc(-c3ccccc3)c21`, the composite z-score in assay [1] was -0.324; in [2], -0.598; in [3], -0.0494; in assay [4], -0.0526; in [5] it was 0.0397; in [6], -0.234. The composite z-score was -0.717 in assay [7], -0.0973 in assay [9] and 0.0274 in assay [10]. The z-score in assay [8] was 0.178 (inactive).
With `O=C(NN=C1C[C@@H](O)[C@@H](O)[C@@H]2[C@@H]3C(=O)N(c4ccc(F)cc4F)C(=O)[C@@H]3CC[C@@H]12)OCc1ccccc1`, the composite z-score in assay [1] was -0.105; in assay [2], 0.361; in assay [3], -0.0845; in [4], 0.215; in assay [5] it was 0.283; in [6], 0.113. The composite z-score in [7] was -0.882; in [9], 0.51; in assay [10], -0.0672. In [8], the z-score was 0.228 (inactive).
Take `COc1ccc(COC(=O)NN=C2C[C@@H](O)[C@@H](O)[C@@H]3[C@@H]4C(=O)N(Cc5ccc6c(c5)OCO6)C(=O)[C@@H]4CC[C@@H]23)cc1`: the composite z-score is 1.58 in [1]; 0.43 in [2]; 0.0203 in assay [3]; -0.0669 in [4]; -0.732 in assay [5]; -0.424 in [6]. In addition, the composite z-score was 0.146 in [7], 1.18 in assay [9] and 0.0722 in assay [10]. Moreover, the z-score in [8] was -0.918 (inactive).
On to `CC(C)=NOCc1cccc(-c2cc(-c3ccccc3)no2)c1`, for which the composite z-score in [1] was -0.575; in assay [2], 0.221; in assay [3], -0.0767; in [4] it was 0.717; in assay [5], 0.0486; in [6] it was 0.205. The composite z-score in assay [7] is 0.345; in assay [9], 0.376; in assay [10] it was 0.0024. For the same compound, the z-score in assay [8] was 0.603 (inactive).
Take `CO[C@@H]1COC(=O)CC=C[C@@H](C)[C@@H]2C=C[C@H](O)[C@@H](COC(=O)[C@H](C)NC(=O)CC=C[C@H]1C)O2`: the composite z-score in assay [1] was -0.556; in assay [2] it was 0.977; in assay [3], -0.15; in [4] it was 0.321; in assay [5], 0.268; in [6], -0.497. The composite z-score in assay [7] came out at 0.849; in [9], 0.277; in [10] it was 0.351. In assay [8], the z-score is 0.361 (inactive).
As for `CC=CC1=C(CO)[C@H](O)[C@H]2O[C@H]2[C@H]1O`, the composite z-score in assay [1] is -0.659; in assay [2], 0.253; in [3], -0.027; in [4] it was 0.166; in assay [5], -0.0482; in [6], -0.157. Also, the values for the composite z-score in assay [7], in assay [9] and in assay [10] were 0.583, -0.191 and 0.0881, respectively. Besides, the z-score in assay [8] is -0.0975 (inactive).
In the case of `CC(=O)OC[C@H]1O[C@H](C#CCCCc2ccccc2)C=C[C@@H]1OC(C)=O`, the composite z-score in assay [1] is -0.0129; in assay [2] it was 0.105; in assay [3] it was -0.083; in [4] it was 0.73; in [5], 0.2; in assay [6], 0.505. Further, the values for the composite z-score in [7], in assay [9] and in assay [10] were 0.765, -0.206 and 0.351, respectively. Also, the z-score in assay [8] was -0.13 (inactive).
On to `CCOC(=O)[C@H](CC(C)C)NC(=O)CCC1CC(OC(=O)NCCc2ccc(F)cc2)CC2(CCCC(COC(=O)NCc3ccccc3)O2)O1` (stereo not given in full), for which the composite z-score in assay [1] is -0.969; in assay [2] it was 0.561; in assay [3], 0.0131; in [4] it was 1.02; in [5], 0.769; in assay [6], 1.13. Further, the composite z-score is 1.28 in assay [7], 0.223 in [9] and 0.0695 in assay [10]. In addition, the z-score in assay [8] is 2.94 (inactive).
For `CC(CCN1CCc2nc(-c3ccccc3)c(-c3ccccc3)cc2C1)=NO[C@@H](C)c1cn([C@H](CO)Cc2ccccc2)nn1`, the composite z-score was -0.261 in [1]; 0.608 in assay [2]; -0.143 in assay [3]; -0.0983 in [4]; -0.674 in assay [5]; 0.424 in assay [6]. The composite z-score is 0.124 in assay [7], 0.0854 in [9] and -0.189 in assay [10]. For the same compound, the z-score in [8] was -0.54 (inactive).
For `O=C1[C@H]2[C@H]3[C@H](O)[C@H](O)CC(=NO[C@@H]4O[C@H](CO)[C@@H](O)[C@H](O)[C@H]4O)[C@H]3CC[C@H]2C(=O)N1C1CCCCC1`, the composite z-score in assay [1] was -0.332; in assay [2], 1.49; in [3] it was -0.0659; in assay [4], -0.0948; in assay [5], 0.028; in assay [6], -0.197. Also, the composite z-score came out at 0.995 in assay [7], 0.276 in assay [9] and 0.841 in assay [10]. The z-score in [8] is -0.225 (inactive).
